Reference: the supplement of paper PMC7411054

Columns and labels:
Test in all cases: phenotypically active (imaging signature differs from DMSO and reproducible) at any of 0.3-9 uM (binary (1 = active, 0 = inactive)); higher = active
Details in all cases: treatment time: 24 h
A549-ACTB-RAB5A = system: A549-ACTB-RAB5A
Summary of the method: (§1)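 Four wells per concentration (0.3, 1, 3 or 9 µM) were treated for 24 h in each of fifteen gene-edited reporter lines from A549, HepG2 and WPMY1 cells, then imaged live. After normalising live-cell features to solvent control wells, deviation was defined as ≥3 of 4 wells lying past the 95th percentile of control Euclidean distances. Reproducibility was defined as a median replicate Pearson correlation above the 95th percentile of non-replicates. Both had to hold for phenotypic activity.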

A549-CANX-COX4 = system: A549-CANX-COX4
Summary of the method: as §1

A549-GM130-SQSTM1 = system: A549-GM130-SQSTM1
Summary of the method: as §1

A549-TP53BP1-CLTA = system: A549-TP53BP1-CLTA
Summary of the method: as §1

A549-TUBA1B-RELA = system: A549-TUBA1B-RELA
Summary of the method: as §1

HepG2-ACTB-RAB5A = system: HepG2-ACTB-RAB5A
Summary of the method: as §1

HepG2-CANX-COX4 = system: HepG2-CANX-COX4
Summary of the method: as §1

HepG2-GM130-SQSTM1 = system: HepG2-GM130-SQSTM1
Summary of the method: as §1

HepG2-TP53BP1-CLTA = system: HepG2-TP53BP1-CLTA
Summary of the method: as §1

HepG2-TUBA1B-RELA = system: HepG2-TUBA1B-RELA
Summary of the method: as §1

WPMY1-ACTB-RAB5A = system: WPMY1-ACTB-RAB5A
Summary of the method: as §1

WPMY1-CANX-COX4 = system: WPMY1-CANX-COX4
Summary of the method: as §1

WPMY1-GM130-SQSTM1 = system: WPMY1-GM130-SQSTM1
Summary of the method: as §1

WPMY1-TP53BP1-CLTA = system: WPMY1-TP53BP1-CLTA
Summary of the method: as §1

WPMY1-TUBA1B-RELA = system: WPMY1-TUBA1B-RELA
Summary of the method: as §1

Measured: phenotypically active

Cc1ccc(N(CC2=NCCN2)c2cccc(O)c2)cc1 [phentolamine]
inactive: A549-ACTB-RAB5A 0 | A549-CANX-COX4 0 | A549-GM130-SQSTM1 0 | A549-TP53BP1-CLTA 0 | A549-TUBA1B-RELA 0 | HepG2-ACTB-RAB5A 0 | HepG2-CANX-COX4 0 | HepG2-GM130-SQSTM1 0 | HepG2-TP53BP1-CLTA 0 | HepG2-TUBA1B-RELA 0 | WPMY1-ACTB-RAB5A 0 | WPMY1-CANX-COX4 0 | WPMY1-GM130-SQSTM1 0 | WPMY1-TP53BP1-CLTA 0 | WPMY1-TUBA1B-RELA 0

O=C(/C=C/N1C[C@H]2C[C@@H]1CN2c1ccccn1)c1ccccc1O
inactive: A549-ACTB-RAB5A 0 | A549-CANX-COX4 0 | A549-GM130-SQSTM1 0 | A549-TP53BP1-CLTA 0 | A549-TUBA1B-RELA 0 | HepG2-ACTB-RAB5A 0 | HepG2-CANX-COX4 0 | HepG2-GM130-SQSTM1 0 | HepG2-TP53BP1-CLTA 0 | HepG2-TUBA1B-RELA 0 | WPMY1-ACTB-RAB5A 0 | WPMY1-CANX-COX4 0 | WPMY1-GM130-SQSTM1 0 | WPMY1-TP53BP1-CLTA 0 | WPMY1-TUBA1B-RELA 0

NS(=O)(=O)c1cc2c(cc1Cl)N=C(CSCc1ccccc1)NS2(=O)=O [benzthiazide]
inactive: A549-ACTB-RAB5A 0 | A549-CANX-COX4 0 | A549-GM130-SQSTM1 0 | A549-TP53BP1-CLTA 0 | A549-TUBA1B-RELA 0 | HepG2-ACTB-RAB5A 0 | HepG2-CANX-COX4 0 | HepG2-GM130-SQSTM1 0 | HepG2-TP53BP1-CLTA 0 | HepG2-TUBA1B-RELA 0 | WPMY1-ACTB-RAB5A 0 | WPMY1-CANX-COX4 0 | WPMY1-GM130-SQSTM1 0 | WPMY1-TP53BP1-CLTA 0 | WPMY1-TUBA1B-RELA 0

Cc1cc(-c2ccc(/C=C3\S/C(=N\c4ccc(Cl)c(C(=O)O)c4)NC3=O)o2)c([N+](=O)[O-])cc1C
inactive: A549-ACTB-RAB5A 0 | A549-CANX-COX4 0 | A549-GM130-SQSTM1 0 | A549-TP53BP1-CLTA 0 | A549-TUBA1B-RELA 0 | HepG2-ACTB-RAB5A 0 | HepG2-CANX-COX4 0 | HepG2-GM130-SQSTM1 0 | HepG2-TP53BP1-CLTA 0 | HepG2-TUBA1B-RELA 0 | WPMY1-ACTB-RAB5A 0 | WPMY1-CANX-COX4 0 | WPMY1-GM130-SQSTM1 0 | WPMY1-TP53BP1-CLTA 0 | WPMY1-TUBA1B-RELA 0

Brc1c(NC2=NCCN2)ccc2nccnc12 [brimonidine]
inactive: A549-ACTB-RAB5A 0 | A549-CANX-COX4 0 | A549-GM130-SQSTM1 0 | A549-TP53BP1-CLTA 0 | A549-TUBA1B-RELA 0 | HepG2-ACTB-RAB5A 0 | HepG2-CANX-COX4 0 | HepG2-GM130-SQSTM1 0 | HepG2-TP53BP1-CLTA 0 | HepG2-TUBA1B-RELA 0 | WPMY1-ACTB-RAB5A 0 | WPMY1-CANX-COX4 0 | WPMY1-GM130-SQSTM1 0 | WPMY1-TP53BP1-CLTA 0 | WPMY1-TUBA1B-RELA 0

Oc1cc(O)c2c(c1)O[C@H](c1ccc(O)c(O)c1)[C@@H](O)C2 [Epicatechin-(-)]
inactive: A549-ACTB-RAB5A 0 | A549-CANX-COX4 0 | A549-GM130-SQSTM1 0 | A549-TP53BP1-CLTA 0 | A549-TUBA1B-RELA 0 | HepG2-ACTB-RAB5A 0 | HepG2-CANX-COX4 0 | HepG2-GM130-SQSTM1 0 | HepG2-TP53BP1-CLTA 0 | HepG2-TUBA1B-RELA 0 | WPMY1-ACTB-RAB5A 0 | WPMY1-CANX-COX4 0 | WPMY1-GM130-SQSTM1 0 | WPMY1-TP53BP1-CLTA 0 | WPMY1-TUBA1B-RELA 0

CSc1ccc(C(=O)c2[nH]c(=O)[nH]c2C)cc1 [Enoximone]
inactive: A549-ACTB-RAB5A 0 | A549-CANX-COX4 0 | A549-GM130-SQSTM1 0 | A549-TP53BP1-CLTA 0 | A549-TUBA1B-RELA 0 | HepG2-ACTB-RAB5A 0 | HepG2-CANX-COX4 0 | HepG2-GM130-SQSTM1 0 | HepG2-TP53BP1-CLTA 0 | HepG2-TUBA1B-RELA 0 | WPMY1-ACTB-RAB5A 0 | WPMY1-CANX-COX4 0 | WPMY1-GM130-SQSTM1 0 | WPMY1-TP53BP1-CLTA 0 | WPMY1-TUBA1B-RELA 0

CC(=O)N[C@@H]1[C@@H](O[C@H](C)C(=O)O)[C@H](O)[C@@H](CO)O[C@@H]1O [Muramic acid, N-acetyl]
inactive: A549-ACTB-RAB5A 0 | A549-CANX-COX4 0 | A549-GM130-SQSTM1 0 | A549-TP53BP1-CLTA 0 | A549-TUBA1B-RELA 0 | HepG2-ACTB-RAB5A 0 | HepG2-CANX-COX4 0 | HepG2-GM130-SQSTM1 0 | HepG2-TP53BP1-CLTA 0 | HepG2-TUBA1B-RELA 0 | WPMY1-ACTB-RAB5A 0 | WPMY1-CANX-COX4 0 | WPMY1-GM130-SQSTM1 0 | WPMY1-TP53BP1-CLTA 0 | WPMY1-TUBA1B-RELA 0

COC(=O)c1ccc(N2CCN(C)CC2)c(NC(=O)c2cccc(OC)c2)c1
inactive: A549-ACTB-RAB5A 0 | A549-CANX-COX4 0 | A549-GM130-SQSTM1 0 | A549-TP53BP1-CLTA 0 | A549-TUBA1B-RELA 0 | HepG2-ACTB-RAB5A 0 | HepG2-CANX-COX4 0 | HepG2-GM130-SQSTM1 0 | HepG2-TP53BP1-CLTA 0 | HepG2-TUBA1B-RELA 0 | WPMY1-ACTB-RAB5A 0 | WPMY1-CANX-COX4 0 | WPMY1-GM130-SQSTM1 0 | WPMY1-TP53BP1-CLTA 0 | WPMY1-TUBA1B-RELA 0

Cc1ccnn1-c1ccc(C(=O)N2CCN(S(=O)(=O)c3ccc(Cl)c(C(F)(F)F)c3)CC2)cc1
inactive: A549-ACTB-RAB5A 0 | A549-CANX-COX4 0 | A549-GM130-SQSTM1 0 | A549-TP53BP1-CLTA 0 | A549-TUBA1B-RELA 0 | HepG2-ACTB-RAB5A 0 | HepG2-CANX-COX4 0 | HepG2-GM130-SQSTM1 0 | HepG2-TP53BP1-CLTA 0 | HepG2-TUBA1B-RELA 0 | WPMY1-ACTB-RAB5A 0 | WPMY1-CANX-COX4 0 | WPMY1-GM130-SQSTM1 0 | WPMY1-TP53BP1-CLTA 0 | WPMY1-TUBA1B-RELA 0

CCOc1ccccc1OCCN[C@H](C)Cc1ccc(OC)c(S(N)(=O)=O)c1 [tamsulosin]
inactive: A549-ACTB-RAB5A 0 | A549-CANX-COX4 0 | A549-GM130-SQSTM1 0 | A549-TP53BP1-CLTA 0 | A549-TUBA1B-RELA 0 | HepG2-ACTB-RAB5A 0 | HepG2-CANX-COX4 0 | HepG2-GM130-SQSTM1 0 | HepG2-TP53BP1-CLTA 0 | HepG2-TUBA1B-RELA 0 | WPMY1-ACTB-RAB5A 0 | WPMY1-CANX-COX4 0 | WPMY1-GM130-SQSTM1 0 | WPMY1-TP53BP1-CLTA 0 | WPMY1-TUBA1B-RELA 0
